An excerpt weighted towards active compounds, which were near 2.4% of everything screened.
EP2 mod – modulators of human EP2 prostaglandin E2 receptor; EP2-expressing cells, cAMP HTRF FRET, PGE2 co-stimulation; induction, % at 25 µM; hit rate 0.83% among 260,000; AID 940;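 active means compounds whose cAMP rise, as percent of the full-agonist control response, exceeds 60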;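 further: rat C6 glioma line stably carrying human EP2 under a CMV promoter; the protocol text gives 20 µM as final concentration; 100% = response of wells given 1 µM PGE2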
Hck Nef HTS – inhibitors of human Hck kinase activated by Nef | hit rate 0.68% among 220,000 | Recombinant Hck-YEEI plus Nef, Z-Lyte FRET kinase assay | P08631 | inhibition, % at 20 µM;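 active means Hck-Nef kinase inhibition above about 50%, limit read from the data; inactive means inhibition below that limit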;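 further: 0% = DMSO with Hck plus Nef and 100% = Hck alone without Nef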
Arbovirus anti – arbovirus infection inhibition; arbovirus infection cell-based antiviral screen; inhibition, % at 10 µM; hit rate 0.37% among 200,000; in the data active means inhibition above about 30%
p97 ATPase inh – inhibitors of human p97 ATPase; inhibition, % at 8 µM; AID 1481; hit rate 0.42% among 220,000; P55072; recombinant p97 ATPase, Kinase-Glo ATP luminescence, 3 h; in the data active means inhibition above about 15%;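 further: 0% = DMSO vehicle and 100% = wells lacking enzyme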
Target sequence (P55072 whole entry, looked up): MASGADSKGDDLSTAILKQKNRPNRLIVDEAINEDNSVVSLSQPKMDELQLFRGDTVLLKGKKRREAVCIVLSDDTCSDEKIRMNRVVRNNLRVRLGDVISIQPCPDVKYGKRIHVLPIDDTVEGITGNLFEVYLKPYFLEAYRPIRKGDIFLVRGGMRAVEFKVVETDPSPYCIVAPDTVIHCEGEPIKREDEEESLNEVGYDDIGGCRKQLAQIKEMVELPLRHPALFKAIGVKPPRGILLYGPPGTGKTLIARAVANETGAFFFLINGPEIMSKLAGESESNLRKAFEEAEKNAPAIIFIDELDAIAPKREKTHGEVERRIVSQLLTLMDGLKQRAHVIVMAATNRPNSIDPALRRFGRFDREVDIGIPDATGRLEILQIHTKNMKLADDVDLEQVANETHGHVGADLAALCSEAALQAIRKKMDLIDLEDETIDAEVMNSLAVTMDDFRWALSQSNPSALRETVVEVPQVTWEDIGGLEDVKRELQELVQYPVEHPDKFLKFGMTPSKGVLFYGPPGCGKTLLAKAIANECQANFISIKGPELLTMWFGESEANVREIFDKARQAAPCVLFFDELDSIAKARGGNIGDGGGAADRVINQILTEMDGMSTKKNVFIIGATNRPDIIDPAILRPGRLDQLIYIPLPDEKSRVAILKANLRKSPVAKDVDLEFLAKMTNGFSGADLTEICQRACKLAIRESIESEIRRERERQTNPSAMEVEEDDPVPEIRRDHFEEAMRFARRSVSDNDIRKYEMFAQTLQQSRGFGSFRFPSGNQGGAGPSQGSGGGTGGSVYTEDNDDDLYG
EP2 antag – EP2 receptor (human) inhibition | C6 glioma cells expressing human EP2, cAMP TR-FRET; cells stimulated with saturating PGE2 | inhibition, % at 25 µM | hit rate 0.52% among 260,000;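 active means percent inhibition above 40 after rounding to a whole number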;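 further: rat C6 glioma host cells with rolipram phosphodiesterase inhibitor present; the protocol text gives 20 µM as final concentration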
* hit, by the source's call; x = no result shown; + = active, no number; ! = not active in a repeat.

SMILES | EP2 mod | Hck Nef HTS | Arbovirus anti | p97 ATPase inh | EP2 antag
O=C(Nc1ccc2nc(-c3ccccn3)[nH]c2c1)c1ccco1 | -73 | x | x | x | 13
Cc1ccc(S(=O)(=O)NCc2c(Cl)cccc2Oc2ccccc2)cc1 | 69* | 19 | x | 1 | 10
CC1(C)OC(=O)C(=Cc2ccc(-c3ccc(S(N)(=O)=O)cc3)o2)C(=O)O1 | -88 | 58* | 4 | 7 | 43*
NCOC(=O)Cc1ccc(Br)cc1 | 10 | x | x | x | 54*
CCc1ccccc1NC(=O)CSc1nc2ccc(OC)cc2cc1C#N | 21 | x | x | x | 24
CC(C)(C)c1ccc(CSc2n[nH]c(-c3cccnc3)n2)cc1 | 0 | x | x | x | 10
CCOC(=O)c1c(NC(=O)c2ccccc2N(C)S(=O)(=O)c2ccccc2)sc2c1CCCC2 | 29 | -2 | -5 | -7 | 5
COc1cc2c(cc1NC(=O)COC(=O)/C=C/c1ccc([N+](=O)[O-])cc1)oc1ccccc12 | -11 | 28 | x | 15* | 2
CCCCCCc1nnc(NC(=O)OCC)s1 | 16 | 3 | 3 | -10 | 6
N#Cc1c(Cl)c(Cl)c2nnc(-c3ccc(Br)cc3)n2c1Cl | -50 | -1 | -19 | 3 | 118*
CN1C[C@H](c2ccccc2)C(O)([C@]2(c3ccccc3)CN(C)C[C@H](c3ccccc3)C2=O)[C@H](c2ccccc2)C1 (stereo partly specified) | 21 | x | x | x | 40*
Nc1cc(-c2cccs2)nn(CC(=O)N2CCN(c3ccccc3)CC2)c1=O | -112 | x | x | x | 13
O=C1C(=O)c2ccccc2C(O)=C1C(C1=C(O)c2ccccc2C(=O)C1=O)c1ccc(Cl)cc1 | 23 | x | x | x | 37
CCOC(=O)c1c2c(n3ccccc13)C(=O)c1ccccc1C2=O | -42 | x | x | x | 46*
Cc1cc2c(s1)c1cnn(CC(=O)N3CCOCC3)c(=O)c1n2Cc1ccc(F)cc1 | -34 | x | x | x | x
CSc1ncnc2c1ncn2CC(=O)[C@@H]1CC[C@@H]2[C@H]3CCC4=CC(=O)CC[C@@]4(C)[C@@H]3CC[C@]21C | 14 | x | x | x | 64*
CC(Oc1ccccc1)C(=O)NC1C(=O)N2C1SC(C)(C)C2C(=O)O (stereo unspecified) | -5 | 18 | 0 | 2 | 7
COc1ccc(-c2nc3ccccn3c2NCc2ccccc2)cc1OC | -29 | x | x | x | 12
O=C(Nc1nnc(-c2cccs2)s1)c1ccco1 | 4 | x | x | x | 44*
CC(=O)/C=C(\C)Nc1ccc(-c2cnc(-c3ccccc3)o2)cc1 | -26 | 11 | -4 | 9 | 20
O=C(CSc1nnc(-c2ccccc2)o1)N(C1CCCCC1)C1CCCCC1 | 76* | x | x | x | 16
CC(C)Cc1csc(NC(=O)c2ccc(Cl)cc2)c1C(=O)O | -18 | 3 | 22 | -1 | 5
CCCc1cc(NCCCN2CCOCC2)n2c(nc3ccccc32)c1C#N | 20 | 101* | -19 | 0 | 15
COc1ccc(C(=O)NCCNC(=O)c2ccco2)cc1 | -24 | x | x | x | 6
CNc1nc(-c2cc3cccc(OC)c3oc2=O)cs1 | 4 | x | x | x | 14
SMILES | EP2 mod | Hck Nef HTS | Arbovirus anti | p97 ATPase inh | EP2 antag
O=C(O)C(Cc1ccccc1)N1C(=O)/C(=C/c2ccccc2)SC1=S (stereo unspecified) | 34 | 9 | 2 | 3 | 5
Cc1ccc(S(=O)(=O)O[C@H]2C[C@@H](C(C)(C)C)CC[C@@H]2c2ccccc2)cc1 | 32 | x | x | x | 43*
N#Cc1c(-c2cccnc2)c2c([nH]c1=O)-c1ccccc1OC2 | -6 | 130* | x | 9 | 5
C=CCn1c(=N)c(C(=O)NCCCOC)cc2c(=O)n3ccccc3nc21 | 16 | + | 4 | 1 | 15
O=C1OC(c2ccc(O)c(-c3ccccc3)c2)(c2ccc(O)c(-c3ccccc3)c2)c2c(Cl)c(Cl)c(Cl)c(Cl)c21 | 4 | x | x | x | 47*
O=C(CN1C(=O)[C@H]2CCCN2C(=O)c2ccccc21)NCc1ccccc1Cl | -3 | x | x | x | 12
C=CCOc1ccc(Cl)cc1CNC1CCCC1 | 62* | -15 | 7 | 5 | 5
CCCCS/C(N)=N/N=C/c1cc(C)ccc1O | -15 | 18 | 27 | -1 | 6
CCC(c1nnnn1C1CCCC1)N(Cc1ccccc1)Cc1cc2cc(OC)ccc2[nH]c1=O (stereo unspecified) | 74* | x | x | x | 15
Cc1cc(-c2csc(NCc3ccccc3)n2)c(C)n1C | 16 | 65* | 8 | 7 | 9
CNC(=O)c1sc(N2N=C3/C(=C/c4ccccc4)CCCC3C2c2ccccc2)nc1C (stereo unspecified) | 4 | -2 | -22 | -6 | 9
N=C(N)n1c(N)nc2ccccc2c1=O | -7 | 0 | x | 9 | 9
COc1ccc(C(=O)N/N=C\c2coc3ccccc3c2=O)cc1 | -9 | -162 | x | 6 | 8
COc1cc(NC(=O)c2ccc([N+](=O)[O-])o2)ccc1NC(=O)c1cccs1 | -85 | 35 | 0 | 0 | 33
CC1CCN(S(=O)(=O)c2cccc(C(=O)Nc3cccc(O)c3)c2)CC1 | -108 | x | x | x | 11
CCCc1ccc(Oc2cn[nH]c2-c2ccc(O)c(C)c2O)cc1 | -17 | -2 | -43 | 8 | 53*
CCn1cc(C(=O)N2CCCC(n3nc(-c4cccs4)ccc3=O)C2)c(C)n1 (stereo unspecified) | 14 | x | x | x | x
CC1Cc2ccccc2N1S(=O)(=O)c1cccc(C(=O)N2CCN(c3ncccn3)CC2)c1 (stereo unspecified) | 0 | -3 | 38* | -1 | 1
Cc1cccc(C(=O)Nc2scc(CC(C)C)c2C(=O)O)c1 | -45 | 4 | 65* | 2 | 10
C=CCN=c1scc(-c2ccc(F)cc2)n1/N=C/c1ccccn1 | 6 | -3 | 1 | -6 | 5
Cc1nnc(SCC(=O)N[C@H](Cn2nc(-c3cccs3)ccc2=O)C(C)C)o1 | -25 | x | x | x | x
C=CCOc1c(Cl)cc(/C=C2\C(=O)NC(=O)N(c3ccc(O)cc3)C2=O)cc1OC | 24 | x | x | x | 4
O=C(O)c1ccc(-c2ccc(/C=N/Nc3ccc([N+](=O)[O-])cc3)o2)cc1 | -79 | 18 | x | -1 | 46*
Nc1nc(SCC(=O)C2CCC(Br)CC2)c2[nH]cnc2n1 (stereo unspecified) | -33 | x | x | x | 49*
COc1ccc(CNC2CCCC2)c(OC)c1OC | 49 | 0 | 3 | 0 | 11
SMILES | EP2 mod | Hck Nef HTS | Arbovirus anti | p97 ATPase inh | EP2 antag
O=C1OC2(c3ccc(O)cc3Oc3cc(O)ccc32)c2c1c(-c1ccccc1)c(-c1ccccc1)c(-c1ccccc1)c2-c1ccccc1 | 5 | x | x | x | 45*
Cc1cc([N+](=O)[O-])c(C)cc1-c1ccc(/C=N/NC(=O)Cn2nnnc2N)o1 | -26 | 53* | 6 | 3 | 3
COc1ccc2cc(CN(CCO)C(=S)NCCCN3CCOCC3)c(=O)[nH]c2c1 | -22 | x | x | x | 5
O=C(Nc1nc2c(Br)cc(Br)cc2c(=O)s1)c1ccco1 | 65* | 19 | x | 11 | 13
CN1[C@@H](C(=O)NCc2ccccn2)C[C@@H](c2cccs2)NS1(=O)=O | 85* | x | x | x | x
Cc1cccc(N2CCN(c3nc4ccccc4n4cnnc34)CC2)c1C | 63* | -2 | -2 | 1 | 11
Cc1cc(C)c2nc(SCC(=O)NC3CCCCC3)c(C#N)cc2c1 | -1 | x | x | x | 7
COc1cc2[nH]c(=O)c(C(=O)NCCN(C)C)c(O)c2cc1OC | -18 | x | x | x | 14
CCCCn1c(NCc2ccccc2NS(=O)(=O)c2ccc(C)cc2)nc2ccccc21 | 24 | 2 | -6 | 3 | 12

Source: PubChem BioAssay
